“And” between values parts separate entries of the source, which are not always exact repeats. Identical values can stand only once. Records with an inconclusive call do not appear. The source made the active and inactive calls. Unless noted, the call rests on the fitted dose curve; in most records, active means well fitted curve in the direction sought with a large enough effect in the repeat runs; inconclusive means weak or mixed curves; inactive means no such curve, though single readings can be large; an effect the other way counts as inactive or inconclusive.

The nature of experiment [1]: qHTS assay to identify small molecule antagonists of the thyroid receptor (TR) signaling pathway (AID 743065). Further: series mostly up to about 70 µM; nearly all actives have a fitted effect of over 55% in size. Summed up:
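Antagonism measured as loss of luciferase signal in GH3 cells stably carrying a TRE-luciferase reporter, co-treated with compound and T3 (1 nM final) for 23.5 h at 37 C. Viability was read in the same well by CellTiter-Fluor.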

In experiment [2] the test system is thyroid hormone receptor (rat, GH3 cells). The experiment can be described thus: qHTS assay to identify small molecule agonists of the thyroid receptor (TR) signaling pathway (AID 743066; calls by dose curve). (In general: In qHTS, concentration-response curves come from the screen itself.)
A short description of experiment [3]: qHTS assay to identify small molecule antagonists of the estrogen receptor alpha (ER-alpha) signaling pathway - cell viability counter screen (AID 743074; calls by dose curve; further: nearly all actives have a fitted effect of over 45% in size).
Experiment [4] can be described thus: qHTS assay to identify small molecule antagonists of the estrogen receptor alpha (ER-alpha) signaling pathway using the BG1 cell line - cell viability counter screen (AID 743081).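 Further: compound given together with 17beta-estradiol as the ER stimulus; nearly all actives have a fitted effect of over 45% in size.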 Further: potency means the concentration at half of the fitted maximal effect.
The target in experiment [5] is Aromatase (Homo sapiens) (UniProt P11511). Kind of experiment: qHTS assay to identify aromatase inhibitors (AID 743083). Further: series mostly up to about 70 µM; nearly all actives have a fitted effect of over 55% in size.
Aromatase (Homo sapiens), sequence (P11511 whole entry, looked up): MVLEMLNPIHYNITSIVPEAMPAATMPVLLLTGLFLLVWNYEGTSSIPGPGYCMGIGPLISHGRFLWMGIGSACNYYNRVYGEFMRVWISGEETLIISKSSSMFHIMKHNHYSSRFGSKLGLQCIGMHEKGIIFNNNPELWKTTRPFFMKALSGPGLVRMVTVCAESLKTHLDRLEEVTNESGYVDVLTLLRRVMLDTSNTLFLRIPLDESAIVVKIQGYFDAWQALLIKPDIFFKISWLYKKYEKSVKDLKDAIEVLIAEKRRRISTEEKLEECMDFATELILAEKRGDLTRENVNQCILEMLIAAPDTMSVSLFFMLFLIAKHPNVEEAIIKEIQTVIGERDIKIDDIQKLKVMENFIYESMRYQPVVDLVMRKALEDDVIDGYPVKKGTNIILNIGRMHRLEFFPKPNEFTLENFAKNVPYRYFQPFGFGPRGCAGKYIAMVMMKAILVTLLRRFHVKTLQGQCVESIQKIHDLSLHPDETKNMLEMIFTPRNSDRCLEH
The nature of experiment [6]: qHTS assay to identify aromatase inhibitors - cell viability counter screen (AID 743084).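 Further: cells stimulated with testosterone during compound exposure; nearly all actives have a fitted effect of over 55% in size.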 Further: potency means the concentration at half of the fitted maximal effect.
For experiment [7], the target named is Aryl hydrocarbon receptor (Homo sapiens) (UniProt P35869). Kind of experiment: qHTS assay to identify small molecule that activate the aryl hydrocarbon receptor (AhR) signaling pathway (AID 743085). Further: nearly all actives have a fitted effect of over 15% in size. Further: potency means the concentration at half of the fitted maximal effect.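 On activation: HG2L7.5c1 human HepG2 liver cells with stably integrated DRE-driven firefly reporter; series mostly up to about 70 µM.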 Summed up:
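HepG2 cells (HG2L7.5c1) stably carrying a firefly luciferase reporter driven by 20 dioxin responsive elements were exposed to compound for 24 h at 37C after a 5 h settling period; luminescence rise (ONE-Glo) indicated activation.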

Experiment [8] in a line: qHTS assay to identify small molecule that activate the aryl hydrocarbon receptor (AhR) signaling pathway - cell viability counter screen (AID 743086).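 Further: HepG2 liver cells carrying the AhR DRE luciferase reporter; series mostly up to about 70 µM; nearly all actives have a fitted effect of over 45% in size.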 Summed up:
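Cytotoxicity counter screen: CellTiter-Fluor signal (30 min, 37 C) in 4000 HepG2 cells/well carrying the DRE-luciferase reporter, following 24 h compound exposure at 37 C.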

For experiment [9], the target named is Peroxisome proliferator-activated receptor gamma (Homo sapiens) (UniProt P37231). Kind of experiment: qHTS assay to identify small molecule agonists of the peroxisome proliferator-activated receptor gamma (PPARg) signaling pathway (AID 743094; active means well fitted activation curve with a large enough effect in the signal ratio in the repeat runs, not every such curve was filed as active; the % refers to the signal ratio). Summed up:
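Cell-based bla reporter, HEK293H background, PPARg-driven UAS. Pre-incubation 5 h, 37C, 5% CO2. Compound 17 h, 37C. Substrate 1 h RT; fluorescence.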

A short description of experiment [10]: qHTS assay to identify small molecule antagonists of the peroxisome proliferator-activated receptor gamma (PPARg) signaling pathway - cell viability counter screen (AID 743194). Further: nearly all actives have a fitted effect of over 55% in size. Put shortly:
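Viability was measured as CellTiter-Glo luminescence in GeneBLAzer PPARg UAS-bla HEK293H cells. These cells had been exposed 17 h at 37 C to compounds together with rosiglitazone at 50 nM final, with the beta-lactamase readout taken in the same wells.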

Experiment [11] in a line: qHTS assay for small molecule agonists of the antioxidant response element (ARE) signaling pathway - cell viability counter screen (AID 743203; calls by dose curve; further: nearly all actives have a fitted effect of over 55% in size). Put shortly: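 Measured in the same wells as the beta-lactamase ARE reporter, this read-out is CellTiter-Glo luminescence from HepG2 ARE-bla cells given compounds for 16 hrs.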
Experiment [12] in a line: qHTS assay for small molecule activators of the heat shock response signaling pathway - cell viability counter screen (AID 743209). Further: nearly all actives have a fitted effect of over 50% in size. Put shortly: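 Same-well multiplex: after 2.5 h room-temperature incubation with LiveBLAzer B/G substrate and fluorescence reading, CellTiter-Glo reagent was added to HSE-bla HeLa cells that had received compound for 5 h at 37 C; luminescence read after 30 min.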

Experiment [13] can be described thus: qHTS assay for small molecule activators of the heat shock response signaling pathway (AID 743210; active means well fitted activation curve with a large enough effect in the signal ratio in the repeat runs, with a control signal flat, not every such curve was filed as active; the % refers to the signal ratio; further: potency means the concentration at half of the fitted maximal effect;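 on activation: HeLa cells with beta-lactamase reporter driven by heat shock elements; series mostly up to about 63 µM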). Put shortly: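 Fluorescence from a cleaved B/G FRET substrate (2.5 h, room temp) reports HSE-driven beta-lactamase in HeLa cells treated 5 h at 37 C with DMSO-dissolved compounds.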
A short description of experiment [14]: qHTS assay to identify small molecule agonists of the peroxisome proliferator-activated receptor delta (PPARd) signaling pathway - cell viability counter screen (AID 743211). Further: nearly all actives have a fitted effect of over 55% in size. Summed up: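 PPARd-bla HEK293H cells (UAS-beta-lactamase reporter) were treated with compounds for 17 h at 37 C. Viability was then read in the same wells by CellTiter-Glo luminescence after 30 min at room temperature.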

A short description of experiment [15]: qHTS assay for small molecule agonists of the antioxidant response element (ARE) signaling pathway (AID 743202; active means well fitted activation curve with a large enough effect in the signal ratio in the repeat runs, not every such curve was filed as active; the % refers to the signal ratio; further: potency means the concentration at half of the fitted maximal effect). Put shortly:
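Beta-lactamase reporter activity, read as fluorescence intensity, reflects ARE/Nrf2 pathway induction in HepG2 cells after 16 h compound exposure at 37 C; substrate loading was 2 h at room temperature.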

In experiment [16] the target is Estrogen receptor (Homo sapiens) (UniProt P03372). The experiment can be described thus: qHTS assay to identify small molecule antagonists of the estrogen receptor alpha (ER-alpha) signaling pathway (AID 743069; active means well fitted curve in the direction sought with a large enough effect in the signal ratio in the repeat runs, not every such curve was filed as active; the % refers to the signal ratio). Summed up:
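Fluorescence intensity from a beta-lactamase FRET substrate served as the read-out. Cells: HEK293 with stably integrated ER-alpha-UAS-bla reporter. Agonist 17beta-estradiol was co-added with compounds; incubation 18 hr at 37C, substrate 2 hr at room temperature.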

Experiment [17] has the same target. Kind of experiment: qHTS assay to identify small molecule agonists of the estrogen receptor alpha (ER-alpha) signaling pathway (AID 743075; calls by dose curve).
Experiment [18] shares this target. Kind of experiment: qHTS assay to identify small molecule agonists of the estrogen receptor alpha (ER-alpha) signaling pathway using the BG1 cell line (AID 743079). Further: nearly all actives have a fitted effect of over 20% in size.
Experiment [19] can be described thus: qHTS assay to identify small molecule antagonists of the estrogen receptor alpha (ER-alpha) signaling pathway using the BG1 cell line (AID 743080; calls by dose curve;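 further: BG1 cells stimulated with 17beta-estradiol alongside compound; series mostly up to about 70 µM; nearly all actives have a fitted effect of over 25% in size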). Put shortly: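 BG1-Luc-4E2 cells (endogenous full-length ER-alpha, stable 4×ERE-luciferase) were starved 5 days in phenol-red-free medium with 10% charcoal-stripped FBS, plated 24 h, then given compound plus 17beta-estradiol for 21.5 h at 37 C; ONE-Glo luminescence read after 30 min.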

The target in experiment [20] is Peroxisome proliferator-activated receptor gamma (Homo sapiens) (UniProt P37231). Kind of experiment: qHTS assay to identify small molecule antagonists of the peroxisome proliferator-activated receptor gamma (PPARg) signaling pathway (AID 743191; calls by dose curve; further: series mostly up to about 63 µM; nearly all actives have a fitted effect of over 30% in size). Put shortly: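 Beta-lactamase reporter under UAS control in HEK293H PPARg-bla cells; compound treatment 17 h at 37C. Read-out: fluorescence intensity after 1 h room-temperature incubation with LiveBLAzer B/G FRET substrate.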
Peroxisome proliferator-activated receptor gamma (Homo sapiens), sequence (P37231 whole entry, looked up): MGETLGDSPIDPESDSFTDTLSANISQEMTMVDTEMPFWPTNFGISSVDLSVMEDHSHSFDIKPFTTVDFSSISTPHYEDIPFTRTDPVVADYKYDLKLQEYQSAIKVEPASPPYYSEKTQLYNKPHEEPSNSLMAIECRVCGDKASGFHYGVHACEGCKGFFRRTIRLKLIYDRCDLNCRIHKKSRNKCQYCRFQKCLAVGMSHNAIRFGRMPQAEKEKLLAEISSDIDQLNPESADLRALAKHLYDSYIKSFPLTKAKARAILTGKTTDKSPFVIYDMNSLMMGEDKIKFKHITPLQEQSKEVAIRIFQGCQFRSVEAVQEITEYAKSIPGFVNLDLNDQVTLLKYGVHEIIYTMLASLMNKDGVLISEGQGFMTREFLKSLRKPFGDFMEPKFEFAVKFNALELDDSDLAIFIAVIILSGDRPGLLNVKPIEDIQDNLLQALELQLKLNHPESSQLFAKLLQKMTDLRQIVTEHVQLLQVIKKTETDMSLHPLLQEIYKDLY

Aryl hydrocarbon receptor (Homo sapiens), sequence (P35869 whole entry, looked up): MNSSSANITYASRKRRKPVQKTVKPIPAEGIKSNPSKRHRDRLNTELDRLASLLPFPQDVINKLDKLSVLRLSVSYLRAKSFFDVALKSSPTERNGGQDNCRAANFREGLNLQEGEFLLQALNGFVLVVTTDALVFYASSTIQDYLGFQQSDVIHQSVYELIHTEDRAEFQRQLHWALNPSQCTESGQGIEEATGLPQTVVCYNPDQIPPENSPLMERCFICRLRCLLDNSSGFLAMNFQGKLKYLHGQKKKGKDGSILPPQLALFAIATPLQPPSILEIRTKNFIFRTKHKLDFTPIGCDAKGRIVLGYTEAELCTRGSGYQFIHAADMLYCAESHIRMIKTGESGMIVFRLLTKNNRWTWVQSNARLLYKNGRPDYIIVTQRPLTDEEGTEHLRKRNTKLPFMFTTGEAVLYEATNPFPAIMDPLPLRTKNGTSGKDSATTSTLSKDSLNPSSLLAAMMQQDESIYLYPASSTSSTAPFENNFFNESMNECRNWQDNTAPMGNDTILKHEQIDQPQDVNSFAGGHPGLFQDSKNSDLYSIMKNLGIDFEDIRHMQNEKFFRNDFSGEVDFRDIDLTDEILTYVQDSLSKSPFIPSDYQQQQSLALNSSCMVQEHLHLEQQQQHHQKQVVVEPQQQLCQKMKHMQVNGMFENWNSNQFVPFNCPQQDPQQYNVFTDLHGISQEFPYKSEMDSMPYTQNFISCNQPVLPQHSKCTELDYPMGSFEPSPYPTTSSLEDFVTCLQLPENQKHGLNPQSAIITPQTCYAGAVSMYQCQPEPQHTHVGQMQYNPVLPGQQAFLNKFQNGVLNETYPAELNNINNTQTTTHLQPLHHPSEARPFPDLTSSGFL
Estrogen receptor (Homo sapiens), sequence (P03372 whole entry, looked up): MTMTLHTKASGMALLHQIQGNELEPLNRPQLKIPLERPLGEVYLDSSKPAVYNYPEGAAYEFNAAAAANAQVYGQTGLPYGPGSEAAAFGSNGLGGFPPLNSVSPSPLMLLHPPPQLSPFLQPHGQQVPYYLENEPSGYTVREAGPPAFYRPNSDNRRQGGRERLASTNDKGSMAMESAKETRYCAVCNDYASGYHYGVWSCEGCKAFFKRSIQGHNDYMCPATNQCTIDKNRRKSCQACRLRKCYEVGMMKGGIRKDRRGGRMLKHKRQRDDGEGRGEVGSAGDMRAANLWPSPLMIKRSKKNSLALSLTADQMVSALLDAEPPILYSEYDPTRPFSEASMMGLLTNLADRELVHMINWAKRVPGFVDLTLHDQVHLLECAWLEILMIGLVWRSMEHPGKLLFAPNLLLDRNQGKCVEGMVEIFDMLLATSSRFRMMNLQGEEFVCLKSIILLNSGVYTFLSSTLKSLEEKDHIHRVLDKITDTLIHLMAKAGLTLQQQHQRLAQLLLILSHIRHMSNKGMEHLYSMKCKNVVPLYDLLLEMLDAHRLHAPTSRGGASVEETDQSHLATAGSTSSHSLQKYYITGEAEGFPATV

Turning to `COc1ccc(Cl)cc1C(=O)NCCc1ccc(S(=O)(=O)NC(=O)NC2CCCCC2)cc1`, the Potency result in experiment [1], in experiment [2], in experiment [4], in experiment [5], in experiment [6] and in experiment [7] was “inactive” in each case. Further, the Potency result in experiment [13] was “inactive”. The molecule was called inactive in experiment [3], in experiment [8], in experiment [9], in experiment [10], in experiment [11] and in experiment [12]. Further, the molecule was called inactive in experiment [14].
With `CCCCCCCCC/C=C/CC1CC(=O)OC1=O` (configuration not stated), the Potency result in experiment [2], in [4] and in experiment [13] was “inactive” in each case. Moreover, the call in [3], in experiment [8], in experiment [10], in experiment [12] and in [14] was inactive.
On to `NNc1nncc2ccccc12`, for which the molecule was called inactive in experiment [3], in experiment [8], in experiment [10], in [12] and in experiment [14]. Further, the Potency result in [4], in experiment [5] and in experiment [13] was “inactive” in each case. Further, the Potency in [7] was 9.69 µM (active).
As to `CCCCC(CC)COC(=O)CS` (configuration not stated), the Potency entry in [1], in experiment [2], in experiment [4], in [15] and in experiment [13] was “inactive” each time. The result in experiment [3], in [8], in experiment [10], in [11], in [12] and in experiment [14] was inactive.
Regarding `C=C(C)C(=O)OCCOCCOCCOC(=O)C(=C)C`, the Potency result in experiment [1], in experiment [2], in experiment [4], in [5], in experiment [6] and in experiment [7] was “inactive” in each case. In addition, the outcome in [3], in experiment [8], in experiment [9], in experiment [10], in [11] and in experiment [12] was inactive. Besides, the outcome in experiment [14] was inactive.
Regarding `O=C(CC(C(=O)OC1CCCCC1)S(=O)(=O)O)OC1CCCCC1` (configuration not stated), the Potency result in experiment [1], in experiment [2], in experiment [4], in experiment [5], in experiment [6] and in experiment [15] was “inactive” in each case. The result in [3], in experiment [8], in [9], in experiment [10], in [12] and in experiment [14] was inactive.
Consider `OCc1cccnc1`, for which the Potency result in [2], in experiment [16], in experiment [17], in experiment [18], in experiment [19] and in [4] was “inactive” in each case. The Potency result in experiment [5], in [6], in experiment [7], in [15] and in experiment [13] was “inactive” each time. The result in experiment [3], in experiment [8], in experiment [10], in experiment [11], in experiment [12] and in experiment [14] was inactive.
`O=C(O)[C@H](O)[C@@H](O)[C@H](O)[C@H](O)CO`: the Potency entry in experiment [1], in experiment [2], in experiment [4], in experiment [5], in experiment [6] and in experiment [7] was “inactive” in each case. Also, the Potency result in experiment [15] and in [13] was “inactive” throughout. Besides, the outcome in experiment [3], in experiment [8], in [9], in experiment [10], in experiment [11] and in experiment [12] was inactive. In [14], the outcome was inactive.
Take `CCCCC(CC)CO` (configuration not stated): the Potency entry in [1], in experiment [2], in experiment [4], in experiment [5], in [6] and in experiment [7] was “inactive” each time. In addition, the Potency entry in experiment [15] is “inactive”. The outcome in [3], in experiment [8], in experiment [9], in [10], in [11] and in experiment [12] was inactive. Moreover, the molecule was classed as inactive in experiment [14].
For the molecule `CN(C)CCC(c1ccccc1)c1ccccn1` (configuration not stated), the Potency result in experiment [1], in [2], in experiment [4], in [6], in experiment [7] and in [15] was “inactive” each time. In addition, the Potency entry in experiment [13] was “inactive”. Moreover, the result in [3], in experiment [8], in experiment [10], in [11], in experiment [12] and in [14] was inactive.
As to `Nc1cc([N+](=O)[O-])ccc1O`, the Potency result in experiment [1], in [2], in experiment [5] and in experiment [13] was “inactive” each time. The result in experiment [3], in experiment [9], in experiment [20], in experiment [10], in experiment [11] and in experiment [12] was inactive. Besides, the outcome in experiment [14] was inactive. The Potency in experiment [4] was 54.5 µM (active); in experiment [6], 54.5 µM (active); in experiment [15], 17.1 µM (active).
For the molecule `CCCCCCCCCCCCc1ccccc1`, the call in experiment [3], in experiment [8], in experiment [9], in experiment [20], in experiment [10] and in experiment [11] was inactive. The outcome in [12] and in experiment [14] was inactive. Further, the Potency result in experiment [4], in [5], in experiment [6], in experiment [7], in experiment [15] and in [13] was “inactive” throughout.
As to `CSCCC=O`, the outcome in [3], in experiment [8], in [9], in [10], in [12] and in experiment [14] was inactive. The Potency entry in experiment [4], in [5], in experiment [6], in [7] and in [15] was “inactive” in each case.
On to `CCCSc1ccc2nc(NC(=O)OC)[nH]c2c1`, for which the molecule was classed as inactive in experiment [3], in experiment [8], in experiment [10], in experiment [11], in experiment [12] and in experiment [14]. Further, the Potency entry in experiment [4], in [5], in experiment [6] and in [15] was “inactive” throughout. The Potency in experiment [7] was 4.52 µM (active) and 34.4 µM (active); in [13], 16.7 µM (active).
